Out of some 350,000 compounds screened, about 31,000 (8.9%) were called active. Entries that show only a call come without a potency. Inconclusive results (about 15%) are left out. The call rests on the fitted dose curve; in most records, active means well fitted inhibition curve with a large enough effect; inconclusive means small, poorly fitted or top-dose-only effect; inactive means no such curve, though single readings can be large or run the other way. Only a selection was taken, and actives are over-represented in it overall.
The molecules below were run against Histone-lysine N-methyltransferase EHMT2 (Homo sapiens) (UniProt Q96KQ7) (assay: qHTS Assay for Inhibitors of Histone Lysine Methyltransferase G9a). Conditions: G9a H3K9 monomethylation, AlphaScreen, 2 h; series mostly up to 59 µM.
Outline: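 Chemiluminescent proximity detection of H3K9 monomethylation, read after 10 min bead incubation in the dark. Reaction: 20 nM G9a, 500 nM biotin-H3K9 peptide, 20 uM SAM cofactor, 2 h, room temperature, following 15 min enzyme-compound preincubation.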
Further: nearly all actives have a fitted effect of over 75% in size.
Potency means the concentration at half of the fitted maximal effect.

Histone-lysine N-methyltransferase EHMT2 (Homo sapiens), sequence (Q96KQ7 913-1193 limits assumed): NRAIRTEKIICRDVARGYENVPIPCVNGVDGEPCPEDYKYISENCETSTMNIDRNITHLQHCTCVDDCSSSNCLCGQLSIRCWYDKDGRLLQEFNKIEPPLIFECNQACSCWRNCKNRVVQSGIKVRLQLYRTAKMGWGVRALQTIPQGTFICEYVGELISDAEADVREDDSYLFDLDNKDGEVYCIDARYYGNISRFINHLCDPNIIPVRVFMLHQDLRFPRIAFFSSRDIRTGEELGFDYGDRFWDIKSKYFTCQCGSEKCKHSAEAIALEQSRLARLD

| Structure (SMILES) | Potency | activity, negative = inhibition |
| --- | --- | --- |
| COc1ccc(S(=O)(=O)N2CCCCC2)cc1NC(=O)C1CC(=O)N(c2ccc3c(c2)OCCO3)C1 (centres undefined) | inactive | – |
| COc1ccc(CCNC(=O)c2cc3cccc4c3n2CC(C)S4)c(OC)c1OC (centres undefined) | inactive | – |
| Cc1ccc(Cn2c(CCCNC(=O)C3CCCCC3)nc3ccccc32)cc1 | inactive | – |
| COc1cccc(OCC(=O)Nc2ccccc2C(N)=O)c1 | – | 6.62% [at 12.7 µM] (inactive) |
| Cc1cc(C)c(NC(=O)CN2C(=O)c3cccnc3Oc3ccc(Cl)cc32)c(C)c1 | inactive | – |
| Cc1ccccc1OCC(=O)N(Cc1cccc(F)c1)C1CCS(=O)(=O)C1 (centres undefined) | inactive | – |
| CCC1CCC2(CC1)NC(=O)N(CC(=O)Nc1ccc(OC)cc1)C2=O (centres undefined) | – | 7.81% [at 0.501 µM] (inactive) |
| CCCCn1c(=S)[nH]c2ccccc2c1=O | inactive | – |
| O=C(COc1ccc(Cl)cc1)NC(=S)Nc1ccccc1N1CCOCC1 | – | 1.64% [at 102 µM] (inactive) |
| CCc1ccc(C(=O)COC(=O)c2ccco2)cc1 | inactive | – |
| COc1cccc(NC(=O)NCCN2CCCCC2)c1 | inactive | – |
| O=C(CN1CCSCC1)N/N=C/c1ccc(F)cc1 | 8.91 µM (active) | – |
| O=C(CSc1nnc(-c2ccco2)n1Cc1ccccc1)NC(=O)NCc1ccco1 | inactive | – |
| O=C(NC1CCCCC1)c1ccc(-c2ccc(Cl)cc2)o1 | 44.7 µM (active) | – |
| Cc1nn(Cc2ccccc2)c(C)c1C(=O)N1CCN(CC(=O)Nc2ccccc2Cl)CC1 | inactive | – |
| CCN(C(=O)CSc1ncn[nH]1)c1cccc2ccccc12 | 22.4 µM (active) | – |
| CCc1cccc(C)c1NC(=O)COC(=O)CC1CCCC1 | inactive | – |
| Cc1nc2ccc(S(=O)(=O)N(CC(=O)Nc3ccc(F)cc3)Cc3ccccc3)cc2s1 | inactive | – |
| CCOc1ccc(Cn2c(SCCCCC#N)nc3c2c(=O)n(C)c(=O)n3C)cc1OCC | 35.5 µM (active) | – |
| O=C(CCSCc1ccccc1F)N1CCN(c2ccc(Cl)cc2)CC1 | inactive | – |
| CCC(=O)N(Cc1cc2ccccc2[nH]c1=O)c1ccc(OC)cc1 | inactive | – |
| Cc1nn2c(=O)cc(COC(=O)CNC(=O)c3ccc(F)cc3)nc2s1 | inactive | – |
| CCOC(=O)c1c(C)[nH]c(C)c1S(=O)(=O)NCC(=O)NCc1cccc(C)c1 | inactive | – |
| COCc1nnc(NC(=O)c2ccc3c(c2)OCO3)s1 | inactive | – |
| O=C(NCCSc1ccccc1)c1ccco1 | inactive | – |

| Structure (SMILES) | Potency | activity, negative = inhibition |
| --- | --- | --- |
| CCCc1ccc(OCC(O)CN2CCN(C(=O)OCC)CC2)cc1 (centres undefined) | inactive | – |
| CCc1nn(CC(=O)Nc2cccc(C)c2C)c(=O)c2cc3sccc3n12 | inactive | – |
| COc1ccc2c(c1)c(=O)c(S(=O)(=O)c1ccc(F)cc1)cn2CC(=O)Nc1ccc(C)cc1C | inactive | – |
| COc1cc(NS(=O)(=O)c2cccs2)cc(OC)c1 | inactive | – |
| CSc1ccccc1N1CCN(CCCCCC(=O)NC2CCCc3ccccc32)CC1 (centres undefined) | 21.2 µM (active) | – |
| Cc1cccc(-n2c(SCC(N)=O)nc3c(oc4ccccc43)c2=O)c1 | inactive | – |
| Oc1ccc(N=Cc2sc3ccccc3c2Cl)cc1 | 10 µM (active) | – |
| Cn1c(=O)c2c(ncn2CC(=O)Nc2cccc(C(F)(F)F)c2)n(C)c1=O | inactive | – |
| CCCn1c2ccccc2c2cnn(CC(=O)N(C)c3ccccc3CC)c(=O)c21 | inactive | – |
| O=C(Nc1ccc(F)cc1)c1ccc(S(=O)(=O)NCc2cccnc2)cc1 | inactive | – |
| CCN(CC)S(=O)(=O)c1ccc(CNC(=O)CN2C(=O)NC3(CCc4ccccc43)C2=O)cc1 (centres undefined) | 28.2 µM (active) | – |
| CCOC(=O)c1ccc(NC2Nc3cc(C)nn3S2)cc1 (centres undefined) | 3.16 µM (active) | – |
| COc1cccc(-c2noc(C3CCCN(C(=O)c4ccc(F)cc4)C3)n2)c1 (centres undefined) | inactive | – |
| CCOC(=O)N1CCN(C(=O)CSc2nc(=O)n3cccc(C)c3n2)CC1 | inactive | – |
| COc1ccc(OC)c(NC(=O)C2CCN(S(=O)(=O)c3ccc(C)cc3)CC2)c1 | inactive | – |
| O=C(NCc1ccccc1Cl)C1CCC(CNc2c(N3CCCCC3)c(=O)c2=O)CC1 (centres undefined) | inactive | – |
| c1cc(-c2nn[nH]n2)ccc1CN1CCCCC1 | inactive | – |
| COc1ccc(CCNC(=O)c2ccc3c(c2)nc(C)n3-c2ccc(Br)cc2)cc1OC | inactive | – |
| O=C(CNS(=O)(=O)c1ccc2c(c1)OCCCO2)N1CCN(c2ccc(F)cc2)CC1 | – | 24.8% [at 12.7 µM] (inactive) |
| COc1ccc(S(=O)(=O)N2CCOCC2)cc1NC(=O)CSc1cc(C)ccc1C | – | 3.19% [at 0.501 µM] (inactive) |
| O=S(=O)(NCCS(=O)(=O)N1CCN(c2ccccc2)CC1)c1ccc(F)cc1 | inactive | – |
| CCOC(=O)c1ccc(NC(=O)Cn2c(=O)n(-c3ccc(C)cc3)c(=O)c3c2cnn3C)cc1 | inactive | – |
| CCCCCN(C(=O)CCC(=O)OCCOc1ccc(OC)cc1)c1c(N)n(CCCC)c(=O)[nH]c1=O | inactive | – |
| O=C(NNC(=O)c1ccc(Cl)cc1Cl)c1cccs1 | inactive | – |
| Cc1cc(C)c2nc(-c3cccnc3)cc(C(=O)Nc3ccc(S(=O)(=O)Nc4onc(C)c4C)cc3)c2c1 | 50.1 µM (active) | – |

| Structure (SMILES) | Potency | activity, negative = inhibition |
| --- | --- | --- |
| CCC(C)(C)NC(=O)C(c1ccc(OC)cc1)N(C(=O)CCC(=O)Nc1cc(C)on1)c1ccc(OC)cc1OC (centres undefined) | inactive | – |
| COC(=O)C1=C(C)N(C(C)c2ccccc2)C(=O)/C1=C\c1ccco1 (centres undefined) | 35.5 µM (active) | – |
| COc1ccc(CCNC(=O)CN(C)S(=O)(=O)c2ccc3nc(C)sc3c2)cc1OC | – | -2.8% [at 102 µM] (inactive) |
| Cc1nn(CC(=O)Nc2nc3ccccc3s2)c(C)c1[N+](=O)[O-] | – | 11.1% [at 0.501 µM] (inactive) |
| COc1ccc(Cn2c(=S)[nH]c3cc(C(=O)NCCCN4CCOCC4)ccc3c2=O)cc1 | 10 µM (active) | – |
| Cc1ccc(C2(C)NC(=O)N(CC(=O)Nc3ccccc3C(=O)N3CCCCC3)C2=O)cc1 (centres undefined) | inactive | – |
| Cc1ccc(CNC(=O)C(=O)c2cn(CC(=O)N3CCCC3)c3ccccc23)cc1 | inactive | – |
| CC1C(=O)Nc2ccc(S(=O)(=O)N3CCN(c4ccccc4F)CC3)cc2NC1=O (centres undefined) | – | 7.91% [at 102 µM] (inactive) |
| O=C(Nc1ccc2nc(SCC(=O)N3CCCc4ccccc43)sc2c1)c1ccc(Cl)cc1 | inactive | – |
| COc1ccccc1C(=O)Nc1ccc(C)c(S(=O)(=O)N2CCCCC2)c1 | inactive | – |
| Cc1ccc(N2C(=O)S/C(=C/c3cn(C)c4ccccc34)C2=O)cc1 | inactive | – |
| COc1cc(OC)c(C(=O)NCc2ccc3c(c2)OCO3)cc1OC | inactive | – |
| Cc1cccc(NC(=S)NCCN(C2CCCCC2)C2CCCC2)c1 | inactive | – |
| O=C1CSC2(C(=O)N(Cc3ccccc3)c3ccccc32)N1c1cccc(F)c1 (centres undefined) | inactive | – |
| COc1cc(CCC(=O)N2CCN(c3ccccc3Cl)CC2)cc(OC)c1OC | inactive | – |
| NS(=O)(=O)c1ccc(NC(=O)COC(=O)c2ccc(Cl)nc2)cc1 | inactive | – |
| O=C(/C=C/c1ccc(Cl)c([N+](=O)[O-])c1)c1cccnc1 | 39.8 µM (active) | – |
| CC(=O)c1ccc(Oc2cc(C)nc(-n3nc(C)cc3C)n2)cc1 | inactive | – |
| Cc1ccnc(N2CCCC(C(=O)NC3CC3)C2)n1 (centres undefined) | inactive | – |
| COc1cc(OC)c(C(=O)Nc2ccc(N(C)C)cc2)cc1OC | 4.47 µM (active) | – |
| Clc1ccc(C[n+]2cc(-c3ccccc3)n3c2CCC3)cc1 | inactive | – |
| O=S(=O)(c1ccccc1)c1nc(-c2ccccc2F)oc1NCc1cccnc1 | inactive | – |
| O=C(O)c1ccccc1NC(=S)NC(NC(=O)c1ccccc1[N+](=O)[O-])C(Cl)(Cl)Cl (centres undefined) | 12.6 µM (active) | – |
| CCC(=O)Nc1c(C(=O)N2CCN(c3ccc(F)cc3)CC2)oc2ccccc12 | inactive | – |
| CCC(C)NC(=O)/C=C/c1ccc(S(=O)(=O)NCc2ccco2)cc1 (centres undefined) | inactive | – |

| Structure (SMILES) | Potency | activity, negative = inhibition |
| --- | --- | --- |
| Cc1c(Cl)cnc(NC(=O)COC(=O)c2ccc(S(=O)(=O)NCc3ccco3)cc2)c1Cl | 44.7 µM (active) | – |
| CC(OC(=O)/C=C/c1ccccc1)C(=O)NC1CCCCC1C (centres undefined) | – | 27.1% [at 12.7 µM] (inactive) |
| Nc1nc(SCC(=O)NN(c2ccccc2)c2ccccc2)n[nH]1 | inactive | – |
| Cc1cccc(C(=O)Nc2nnc(S(=O)(=O)N3CCCCCC3)s2)c1 | – | -0.38% [at 102 µM] (inactive) |
| COc1ccc(/C(C)=N\NC(=O)c2ccc(-c3ccccc3)cc2)c(F)c1 | inactive | – |
| COc1ccc2cc(C(=O)O)n(CC(=O)c3ccccc3)c2c1 | inactive | – |
| CCc1nn(CC(=O)N2CCN(c3cccc(C(F)(F)F)c3)CC2)c(=O)c2cc3occc3n12 | inactive | – |
| O=C(CSc1nnc(-c2ccccc2F)o1)Nc1cccc(C(F)(F)F)c1 | inactive | – |
| CCc1cccc(NC(=O)c2cc(-c3ccccc3)n[nH]2)c1 | inactive | – |
| CCc1ccccc1NC(=O)Cc1ccc(NC(=O)N2CCCCc3ccccc32)cc1 | inactive | – |
| COC(=O)C1=C(C)N(c2ccc(Br)cc2)C(=O)/C1=C\c1ccco1 | inactive | – |
| CCOc1cccc(C(=O)Nc2nnc(S(=O)(=O)N(C)c3ccc(C)cc3)s2)c1 | inactive | – |
| Cc1ccc2c(c1)C1CN(C)CCC1N2S(=O)(=O)c1ccc(Oc2ccc([N+](=O)[O-])cc2)cc1 (centres undefined) | 35.5 µM (active) | – |
| CCOc1ccc(NC(=O)CN2CCN(CC(=O)Nc3ccc(OC)cc3)CC2)cc1 | inactive | – |
| CCOc1ccc(N2C(=O)/C(=C/c3ccc(C)o3)N(C)C2=S)cc1 | 3.55 µM (active) | – |
| O=C(Cn1ncc2c3ccccc3n(Cc3ccccc3)c2c1=O)NC1CCCCCC1 | inactive | – |
| CN=C1C=C/C(=N/N=c2\ccn(O)cc2C)C=C1C | 7.94 µM (active) | – |
| COC(=O)c1cc(NC(=O)CCS(=O)(=O)c2cc(Br)cc3c2N(C(=O)C2CC2)CC3)cc(C(=O)OC)c1 | inactive | – |
| COc1ccc(NC(=O)C2CCCN(S(=O)(=O)c3c(C)[nH]c(=O)[nH]c3=O)C2)c(OC)c1 (centres undefined) | inactive | – |
| Cc1ccc(-c2csc(NC(=O)c3cnccn3)n2)cc1C | inactive | – |
| COc1ccccc1N1CCN(c2ccc(=O)n(CC(=O)NCc3ccc(OC(C)C)cc3)n2)CC1 | inactive | – |
| O=C(CSc1nnc(Nc2ccccc2)s1)Nc1cccnc1Cl | inactive | – |
| COc1ccc(N(Cc2ccc(N(C)C)cc2)C(=O)c2ccc(S(C)(=O)=O)cc2)cc1 | 12.6 µM (active) | – |
| CCC(C)c1ccc(NC(=S)N2CCCC2)cc1 (centres undefined) | inactive | – |
